RPL19A TOR yeast = modulators of TOR pathway RPL19A-GFP in S. cerevisiae; S. cerevisiae RPL19A-GFP strain, flow cytometry, 3 h; stronger effect = lower value; 330,000 tested, 0.3% active; percent response vs DMSO, % at 10 µM;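 active = percent response vs DMSO below 50%; inconclusive = fewer than 70 events counted for the yeast strain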;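 also: median channel GFP fluorescence of the barcoded RPL19A-GFP strain; ratio of sample median GFP to plate DMSO average so 100% = DMSO; lower means less RPL19A-GFP as with rapamycin TOR inhibition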
JMJD2C inh = human JMJD2C demethylase inhibition. GST-JMJD2C(1-420) H3K9me3 demethylation, DELFIA europium. Q9H3R0. AID 2099. inhibition, % at 2.35 µM. 330,000 tested, 0.069% active;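 active = more than half of a compound's replicate wells show inhibition beyond 50%, single wells judged on their own value; inconclusive = some, but no more than half, of replicates pass 50% inhibition; inactive = no replicate passes 50% inhibition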;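 also: signal counts dimethyl H3K9 product captured on neutravidin plate; 0% = median of DMSO wells and 100% = 0.3 times that DMSO median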
Target sequence (Q9H3R0 1-420 limits assumed): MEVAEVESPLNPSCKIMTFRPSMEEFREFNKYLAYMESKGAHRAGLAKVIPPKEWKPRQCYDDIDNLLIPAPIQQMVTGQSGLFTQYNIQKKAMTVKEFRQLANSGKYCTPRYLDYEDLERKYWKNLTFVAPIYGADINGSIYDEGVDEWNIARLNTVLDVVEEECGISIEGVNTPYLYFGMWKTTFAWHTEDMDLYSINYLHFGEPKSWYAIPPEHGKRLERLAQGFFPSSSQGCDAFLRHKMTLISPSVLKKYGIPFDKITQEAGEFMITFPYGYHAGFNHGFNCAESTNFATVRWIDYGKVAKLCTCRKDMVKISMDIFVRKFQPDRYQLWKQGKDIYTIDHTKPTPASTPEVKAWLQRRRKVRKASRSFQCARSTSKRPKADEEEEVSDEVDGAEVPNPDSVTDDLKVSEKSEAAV
LAP4 TOR yeast = yeast TOR pathway LAP4-GFP modulation; S. cerevisiae LAP4-GFP multiplex, flow cytometry GFP, 3 h; median GFP as percent of DMSO wells; GFP response vs DMSO, % at 10 µM; 320,000 tested, 0.34% active;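 active = GFP response vs DMSO above a set limit, about the screen mean plus 3 SD, cut at about 150% in these data; inconclusive = under 70 cell events counted for the yeast strain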
AGP1 TOR yeast = modulators of TOR pathway AGP1-GFP in S. cerevisiae; GFP response vs DMSO, % at 10 µM; 320,000 tested, 0.02% active; S. cerevisiae AGP1-GFP multiplex flow cytometry, 3 h; GFP as percent of DMSO wells;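 active = GFP response relative to DMSO above a set limit, near screen average plus 3 SD, cut at about 150% in these data; inconclusive = fewer than 70 cells counted for the yeast strain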;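 also: median GFP channel fluorescence of the gated AGP1 strain per well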
CIT2 TOR yeast = alters CIT2-GFP fluorescence in TOR pathway yeast screen; S. cerevisiae CIT2-GFP strain, flow cytometry, 3 h; 100 means same as DMSO wells; GFP response vs DMSO, % at 10 µM; 320,000 tested, 0.065% active; AID 2029;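 active = GFP response relative to DMSO above a set limit, near the screen mean plus 3 SD, cut at about 150% in these data; inconclusive = Fewer than 70 cells measured for a yeast strain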;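 also: ratio of well median GFP fluorescence to mean of DMSO wells on the plate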
MEP2 TOR yeast = yeast TOR pathway MEP2-GFP modulation | S. cerevisiae MEP2-GFP strain, flow cytometry GFP, 3 h; 100% = DMSO control level | GFP response vs DMSO, % at 10 µM | 330,000 tested, 0.51% active | AID 2016;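 active = GFP response versus DMSO above a set limit, roughly screen mean plus 3 SD, cut at about 180% in these data; inconclusive = fewer than 70 cells counted for a yeast strain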;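 also: median GFP fluorescence of the barcode-gated MEP2-GFP cells per well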
Active calls of the source: *; ? = inconclusive; . = no result shown; + = active, no number; [ ] = remark or other dose. Sampled rows, rich in hits. Any-hit rate of the full collection: about 0.97%.

SMILES	RPL19A TOR yeast	JMJD2C inh	LAP4 TOR yeast	AGP1 TOR yeast	CIT2 TOR yeast	MEP2 TOR yeast
CCCc1cc(=O)[nH]c(SCC(=O)N2CCCCCC2)n1	101	2	98	98	107	103
O=C(c1ccc2c(c1)OCCO2)C1CCN(C(=O)Nc2ccccc2F)CC1	95	1	112	89	103	95
Cc1ccc(Nc2nc(N/N=C/c3c[nH]c4ccccc34)nc(N3CCOCC3)n2)cc1	95	22	99	93	96	104
Cc1ccc(OCC(=O)NCCNC(=O)c2cccnc2)cc1C	101	12	95	101	109	100
O=[N+]([O-])c1cc(C(F)(F)F)ccc1NCCc1ccccn1	63	-13	219*	76	79	86
COc1ccc(OC)c2c1C(=O)C(Cl)=C(Cl)C2=O	44*[may fluoresce violet]	-30	150	14	?	291*[may fluoresce violet]
Clc1ccc(-c2nn3cnnc3s2)c(Cl)c1	45*[may fluoresce violet]	2	79	?	?	300*[may fluoresce violet]
CCn1c(SCC(=O)N2CCOCC2)nc2sc3c(c2c1=O)CCCC3	.	2	97	93	88	86
O=C(NCc1ccco1)/C(=C\c1ccccc1)NC(=O)c1ccccc1	48*[may fluoresce violet]	-5	76	?	?	?
Cc1ccc(C(=O)NCC(=O)OCC(=O)Nc2ccccc2C#N)s1	103	-2	87	94	85	97
CCNC(=O)CP(=O)(c1ccccc1)c1ccccc1	99	17	94	101	101	102
CCN(CC)CCN1C(=O)C(O)=C(C(=O)c2cc3cccc(OC)c3o2)C1c1ccc(F)cc1 (centres undefined)	91	13	106	101	86	95
CCOc1ccc(N2CC(C(=O)Nc3ccccc3N3CCOCC3)CC2=O)cc1 (centres undefined)	38*[may fluoresce violet]	-14	88	24	?	260*[may fluoresce violet]
CCOC(=O)/C=C1\SCC(=O)N1Cc1nnc(-c2ccccc2Br)o1	.	-2	94	30	95	289*
CC1CCN(S(=O)(=O)c2ccc3[nH]c(=O)[nH]c3c2)CC1	104	58*	98	101	106	103
COc1ccc(Cl)cc1NC(=O)CN(C)C(=O)c1ccc(COc2ccccc2)cc1	100	-41	106	105	80	97
COc1ccc(NC(=O)COC(=O)c2ccco2)c([N+](=O)[O-])c1	122	-1	145	113	217*	202*
Clc1cc(Br)ccc1NCc1cccnc1	101	10	100	98	101	100
N#Cc1ccsc1NC(=O)C1CCN(C(=O)c2ccc(Cl)cc2)CC1	107	3	111	114	103	108
O=C(CN1CCN(S(=O)(=O)c2ccc(Br)cc2)CC1)N/N=C/c1ccccc1C(=O)O	95	3	95	101	98	94
COc1ccc(/C=C(\NC(=O)c2ccccc2)C(=O)NCc2ccco2)cc1	97	-10	86	92	96	90
CCOC(=O)c1cc(C)[nH]c(=O)c1C#N	33*[may fluoresce violet]	-25	70	?	?	680*[may fluoresce violet]
Cc1sc2nc(CN3CCOCC3)nc(NS(=O)(=O)c3cc(Cl)ccc3Cl)c2c1C	97	56*	110	91	83	95
C#CCOCCOCCOCCNc1nc(N2CCN(C(=O)CCCCCCCCCCNC(=O)[C@H](CCCCN)n3cc(CCCC(=O)O)nn3)CC2)nc(N2CCN(C(=O)CCCCCCCCCCNC(=O)[C@H](CCCCN)n3cc(CCCC(=O)O)nn3)CC2)n1	88	-5	121	81	81	86
Cc1ccc(NC(=O)CN2C(=O)NC(C)(C3CC3)C2=O)cc1S(=O)(=O)N1CCCCC1 (centres undefined)	102	5	101	104	91	101
SMILES	RPL19A TOR yeast	JMJD2C inh	LAP4 TOR yeast	AGP1 TOR yeast	CIT2 TOR yeast	MEP2 TOR yeast
CCC(=O)OCCNc1cc(Sc2nc3ccccc3s2)c2nonc2c1[N+](=O)[O-]	77	28	259*	92	50	94
O=C(NCc1ccccc1)c1ccc2c(c1)C(=O)N(Cc1cccnc1)C2=O	101	0	84	85	85	99
COc1ccc(C(CNC(=O)CN2C(=O)NC3(CCCC3)C2=O)N(C)C)cc1 (centres undefined)	113	11	114	104	105	110
CN1C(C(=O)N2CCc3ccccc3C2)=CC(c2ccc(F)cc2)=NS1(=O)=O	100	-26	106	104	99	116
COCC(=O)N1CCCC(C(=O)c2ccc(-c3ccccc3)c(F)c2)C1 (centres undefined)	106	0	106	85	85	100
CCN(CCCNC(=O)C1CCN(C(=O)c2cc3sccc3n2C)CC1)Cc1ccccc1	44*[may fluoresce violet]	9	107	?	?	283*[may fluoresce violet]
COc1ccc(CNC(=O)C2CCCN(S(=O)(=O)N3CCC(C)CC3)C2)c(OC)c1 (centres undefined)	94	52	85	94	102	92
COc1cccc2cc3c(=O)oc4ccccc4c3nc12	62	3	87	.	?	187*[may fluoresce violet]
Cc1ccc(Cl)cc1N1CCN(C(=O)CSc2ccsc2[N+](=O)[O-])CC1	98	-1	117	97	98	184*
CC(=O)c1ccccc1NC(=O)COC(=O)c1ccccc1NC(=O)c1ccccc1	249	-5	986*[may fluoresce green]	224*[may fluoresce green]	720*[may fluoresce green]	+[may fluoresce green]
CCCCc1ccc(/C=C2\C(=O)c3ccccc3C(O)=C2C(=O)OCC)cc1	99	-1	163*	81	91	115
CCOC(=O)CN1C(=O)N[C@@H](c2cccs2)C(C(=O)OC)=C1C	102	-6	100	88	90	92
CCCCc1nc(C(N)=O)c2[nH]c(=O)n(-c3ccc(OC)cc3OC)c2n1	43*[may fluoresce violet]	-6	110	?	?	289*[may fluoresce violet]
CCOc1ncccc1C(=O)OCC(=O)N1CCC(C)CC1	98	-4	98	91	92	101
COc1ccccc1OCc1cc(C(=O)N2CCN(C)C(c3ccccc3)C2)no1 (centres undefined)	96	-13	107	95	92	97
COc1ccc(S(=O)(=O)Nc2cccc3c2O[C@H](CN(C)Cc2ccc(-c4ccccc4)cc2)[C@@H](C)CN([C@H](C)CO)C3=O)cc1	97	-4	100	89	87	95
COc1ccc(N2CCN(CCNC(=O)Nc3ccc(C)cc3Cl)CC2)cc1	28*[may fluoresce violet]	-4	55	?	?	400*[may fluoresce violet]
O=S1(=O)N=C(N2CCc3ccccc3C2)c2ccccc21	43*[may fluoresce violet]	0	87	?	?	336*[may fluoresce violet]

High-throughput results as filed in PubChem BioAssay.
